Source: PubChem
This is a sample that favours compounds with a hit; in the whole collection about 12% have one here.
Lmaj promast: Leishmania major promastigote growth inhibition, primary screen; Leishmania major promastigotes, resazurin fluorescence viability; inhibition, % at 10 µM; hit rate 9% among 200,000; AID 1063, 2008; in the data active = inhibition above about 50%;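 note: promastigotes grown with compound for 44 hours at 28 °C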
INS promoter inh: inhibitors of insulin promoter-driven GFP, primary screen, imaging, TRM-6 cells (human fetal islet line), eGFP reporter, cell count; inhibition, % at 2 µM; reporter expression induced with tamoxifen; hit rate 0.9% among 130,000;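 active = inhibition above the mean plus 3 SD, with well images judged a real hit on visual review, cut at about 60% in these data, passing the limit was not always enough; inconclusive = inhibition over the cutoff but images rejected on review; inactive = inhibition not above the cutoff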
Cl transport mod: KCC2 cotransporter modulators, thallium flux, primary screen, cell-based, HEK293 KCC2, FluoZin-2 fluorescence, MLSMR; Solute carrier family 12 member 5 (Homo sapiens), Q9H2X9; KCC2 cells, thallium flux FluoZin-2 fluorescence; hit rate 2.2% among 190,000; B-score of Tl+ flux slope (higher = more flux/activation; lower = inhibition) at 10 µM;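 active = thallium flux slope and its plate-corrected score both differing from the plate sample mean at a set confidence after two filtering rounds, in either direction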;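 note: slope of fluorescence scaled to starting intensity during 10 to 20 s after thallium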
Target sequence (Q9H2X9 whole entry, looked up): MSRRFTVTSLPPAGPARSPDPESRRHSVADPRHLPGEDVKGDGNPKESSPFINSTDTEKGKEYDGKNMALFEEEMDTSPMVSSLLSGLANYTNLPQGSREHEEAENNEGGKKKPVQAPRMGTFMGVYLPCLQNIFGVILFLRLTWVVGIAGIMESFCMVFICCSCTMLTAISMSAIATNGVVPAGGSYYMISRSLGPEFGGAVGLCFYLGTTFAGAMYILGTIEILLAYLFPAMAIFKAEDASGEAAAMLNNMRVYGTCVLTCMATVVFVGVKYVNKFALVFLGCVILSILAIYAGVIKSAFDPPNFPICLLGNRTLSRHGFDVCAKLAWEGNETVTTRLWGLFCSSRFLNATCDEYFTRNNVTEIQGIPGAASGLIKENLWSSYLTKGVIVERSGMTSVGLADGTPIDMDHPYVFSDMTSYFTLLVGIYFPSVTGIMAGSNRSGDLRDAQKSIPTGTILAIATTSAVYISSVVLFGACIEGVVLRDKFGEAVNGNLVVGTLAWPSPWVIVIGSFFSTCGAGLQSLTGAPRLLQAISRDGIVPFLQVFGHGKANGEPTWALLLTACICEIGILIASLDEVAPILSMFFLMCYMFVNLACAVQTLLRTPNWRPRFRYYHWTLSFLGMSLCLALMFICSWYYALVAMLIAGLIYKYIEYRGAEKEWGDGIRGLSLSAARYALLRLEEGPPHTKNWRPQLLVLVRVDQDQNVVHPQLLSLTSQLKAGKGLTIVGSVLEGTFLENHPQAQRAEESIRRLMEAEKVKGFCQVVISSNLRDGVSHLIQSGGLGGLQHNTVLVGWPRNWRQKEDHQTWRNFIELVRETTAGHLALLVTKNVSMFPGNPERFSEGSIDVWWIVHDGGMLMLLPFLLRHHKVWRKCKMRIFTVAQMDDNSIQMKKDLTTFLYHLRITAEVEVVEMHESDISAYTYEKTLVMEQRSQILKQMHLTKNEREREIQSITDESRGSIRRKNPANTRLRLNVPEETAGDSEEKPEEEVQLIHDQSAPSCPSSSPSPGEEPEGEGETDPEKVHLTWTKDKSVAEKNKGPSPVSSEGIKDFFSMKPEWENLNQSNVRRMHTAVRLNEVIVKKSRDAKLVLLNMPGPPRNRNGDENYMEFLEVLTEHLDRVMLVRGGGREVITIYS
WT yeast gro inh: growth inhibition of WT strain, primary screen, mitochondrial fusion inhibitor project, WT and mutant strains, chemical genetic; mitochondrial fusion phenotypic screen; inhibition, % at 10 µM; hit rate 2.1% among 190,000; AID 1362, 2008; in the data active = inhibition above about 58%; tested in S. cerevisiae
Ins promoter up: insulin promoter activators in MIN6 cells, imaging, high-content screening, mouse beta cells; MIN6 insulin promoter-GFP reporter; active compounds read high; hit rate 0.3% among 190,000; z-score at 5 µM;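 active = z-score above 3 at 5 µM with at least 500 cells counted in the well; inconclusive = wells under 500 cells, flagged as cytotoxic or low count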
ROMK mod: ROMK potassium channel modulators, primary screen, cell-based, thallium flux, MLSMR library | ATP-sensitive inward rectifier potassium channel 1 (Homo sapiens), P48048 | Tet-inducible ROMK, thallium flux fluorescence; actives lie on both sides | B-score at 10 µM | hit rate 2% among 130,000 | AID 1918, 2009;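 active = signal ratio slope over the read window, or its plate-corrected B-score, at least 3 SD from the plate mean, either direction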;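 note: B-score of the F/F0 ratio slope over 7 to 12 s after thallium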
KCC2 secondary: KCC2 modulators in sodium-free buffer, confirmation, cell-based, HEK293 KCC2, thallium flux, secondary assay | shares compounds with Cl transport mod | FluoZin2 fluorescence; active compounds read high | normalised thallium flux (F/F0 slope) at 10 µM | hit rate 15% among 3,700 | AID 1713, 2009;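 active = thallium flux slope above the same plate's solvent-only control mean plus 3 SD; inconclusive = the two replicate wells disagree; inactive = no significant difference from solvent-only control wells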
KCC2 bumet counter: thallium flux persisting under bumetanide in KCC2 cells, confirmation, counter-screen for KCC2 modulator project, cell-based, HEK293 KCC2, FluoZin2, secondary assay 3; shares compounds with Cl transport mod; HEK293-KCC2 + bumetanide/ouabain; active compounds read high; normalized thallium flux at 10 µM; hit rate 49% among 3,700;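 active = thallium entry rate above the same plate's blocked-transporter control wells by more than 3 SD; inconclusive = the two repeat wells disagree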;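 note: raw slope of fluorescence over initial fluorescence between 10 and 20 s after thallium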
KCC2 sec2: KCC2 modulators without ouabain present, confirmation, cell-based, HEK293 KCC2, thallium flux, FluoZin2, secondary assay 2. shares compounds with Cl transport mod. thallium flux FluoZin2 fluorescence; actives lie on both sides; F/F0 rise rate, 10–20 s post-thallium. normalized thallium flux at 10 µM. hit rate 23% among 3,700;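 active = thallium flux slope more than 3 SD above or below the plate's solvent-only control mean, mostly below; inconclusive = the two repeat wells disagreed; inactive = no significant shift from solvent-only controls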
HEK293 Tl flux: thallium flux modulation in parental HEK cells, confirmation, counter-screen for KCC2 modulator project, cell-based, counterscreen 1; shares compounds with Cl transport mod; HEK293 parental cells, thallium flux FluoZin2, ouabain; baseline-ratio fluorescence slope, 10–20 s after thallium; thallium flux rate (normalised fluorescence) at 10 µM; hit rate 46% among 3,700;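 active = thallium flux rate significantly above the same plate's solvent-only control wells, beyond their mean plus 3 SD; inconclusive = the two replicate wells gave conflicting results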
KCC2 retest ouab: KCC2 inhibitors and activators, ouabain retest, confirmation, HEK-KCC2 cells; shares compounds with Cl transport mod; HEK293-KCC2, thallium flux FluoZin2 fluorescence; bidirectional: low = inhibitor, high = activator; raw Tl+ flux slope (below DMSO = inhibition, above = activation) at 10 µM; hit rate 48% among 3,700;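 active = thallium flux slope beyond 3 SD from same-plate DMSO control mean in most replicates, usually higher, sometimes lower; inconclusive = repeat tests gave conflicting results; inactive = no significant difference from controls in most replicates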;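 note: slope of initial-normalized fluorescence between seconds 10 and 20 after thallium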
HEK counter2: native HEK Tl+ uptake effects, second counter-screen – HEK cells, counterscreen 2, counter-screen for KCC2 modulator project, confirmation; hit rate 33% among 3,700; shares compounds with Cl transport mod; HEK293 parental, thallium flux FluoZin-2 fluorescence slope; thallium flux slope at 10 µM; AID 1718, 2009;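 active = thallium flux slope above the same plate's solvent-control mean plus 3 SD in both duplicate wells; inconclusive = duplicate wells that disagreed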;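 note: run without ouabain in cells lacking the KCC2 cotransporter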
Hits are given with their value; 0 = inactive; ? = inconclusive; - = not tested or not shown.

SMILES	Lmaj promast	INS promoter inh	Cl transport mod	WT yeast gro inh	Ins promoter up	ROMK mod	KCC2 secondary	KCC2 bumet counter	KCC2 sec2	HEK293 Tl flux	KCC2 retest ouab	HEK counter2
Cc1nn(C)c(C)c1Nc1ccc(N2C(=O)C3CC=CCC3C2=O)cc1[N+](=O)[O-] (stereo not given)	0	-	0	0	0	0	-	-	-	-	-	-
Cc1c(Cl)cccc1NC(=S)NNc1ncc(C(F)(F)F)cc1Cl	0	0	5.5	0	0	0	0	0.049	?	0.018	0.038	0.021
O=C1OC(c2cccs2)=N/C1=C\c1ccc(-c2ccccc2Cl)o1	0	0	-	0	0	-	0	0	0	0.0049	?	0
COc1ccc(OC)c(NC(=O)C(=O)NNC(=O)C23CC4CC(CC(C4)C2)C3)c1	-	-	135	-	0	-	0.044	0.11	0.071	0.1	0.081	0.045
CC(C)Sc1nnc([C@@H]2CCCN2C(=O)OC(C)(C)C)o1	0	0	0	0	0	0	-	-	-	-	-	-
O=C(N/N=C/c1ccc(OCc2ccccc2)cc1)c1cc[n+](Cc2ccccc2)cc1	0	0	-3.4	0	0	0	0	?	0.024	0	?	0
COc1ccc(CCNC(=S)NCc2cccs2)cc1OC	0	-	0	0	0	0	-	-	-	-	-	-
Cc1cc(C(=O)COC(=O)CC2Sc3ccccc3NC2=O)c(C)n1-c1ccccc1 (stereo not given)	0	0	0	0	0	0	-	-	-	-	-	-
COCCCNC(=O)c1ccc([N+](=O)[O-])c(Cl)c1	0	0	0	0	0	-	-	-	-	-	-	-
S=c1[nH]nc(-c2ccc(Br)cc2)n1Cc1ccco1	0	0	-	0	0	0	0	0.016	0	0.015	?	0.014
Cc1cc(C)c2nc(N3CCC(C(=O)N4CCCC4)CC3)sc2c1	0	-	-	0	0	0	?	0	0	0	0.015	0
Cc1ccc(NC(=S)NC(=O)c2ccc(Br)o2)c(C)c1	0	-	55	0	0	0	0.021	0.13	0.044	0.069	0.11	0.018
O=c1c2c(-c3ccc(Cl)cc3)csc2ncn1/N=C/c1cccc([N+](=O)[O-])c1O	0	-	0	0	0	0	-	-	-	-	-	-
S=C(NCCc1ccccc1)NCc1cccs1	79	0	-4.4	0	0	-	0	0	0.025	0	0	0
O=C(Nc1ccccc1)/C(=C\c1ccncc1)NC(=O)c1ccccc1	0	-	5.4	0	0	0	0	0	0	?	0	0
Cc1cc([N+](=O)[O-])nn1CC(=O)NCc1cccs1	0	0	0	0	0	-	-	-	-	-	-	-
CCN(CC)S(=O)(=O)c1ccc(NC(=O)c2ccc(N(C)S(C)(=O)=O)cc2)cc1	0	0	0	0	-	0	-	-	-	-	-	-
CCCCN(CC)Cc1c(O)ccc2c(-c3ccccc3)cc(=O)oc12	-	-	0	-	0	0	-	-	-	-	-	-
O=C(O)CNC(=O)/C=C/c1ccc(Cl)cc1Cl	0	-	0	0	0	0	-	-	-	-	-	-
Cc1ccc(OCC(=O)N2CCc3ccccc32)cc1	0	0	0	0	0	0	-	-	-	-	-	-
Cc1ccccc1Cn1c(O)c(N=NC(=S)Nc2ccccc2F)c2ccccc21	76	-	9.6	0	0	0	?	0.025	0	?	?	?
CCc1cc(C(=O)N2CCCC(CNC(=O)c3ccc(-c4ccccc4)cc3)C2)no1 (stereo not given)	0	-	-	0	0	0	0	0	0.028	0	0.014	0
Cc1nn2c([nH]c(=O)c3ccccc32)c1C=O	0	0	3.4	0	0	-	0	0.01	0	?	?	0
CCOc1[nH]n(-c2ccccc2)c(=O)c1C=Nc1ccc(OC)cc1	0	-	4.1	0	0	0	0	0.01	0	0.0093	0	?
Cc1ccc2[nH]c(SCC(=O)N3CCOCC3)nc2c1C	0	0	-	0	0	0	0	0	0	0	0	0
SMILES	Lmaj promast	INS promoter inh	Cl transport mod	WT yeast gro inh	Ins promoter up	ROMK mod	KCC2 secondary	KCC2 bumet counter	KCC2 sec2	HEK293 Tl flux	KCC2 retest ouab	HEK counter2
COc1cc(/C=N/NC(=O)c2c(C)nnn2-c2nonc2N)ccc1O	0	-	4.7	0	0	0	0	0	0	0	0	0
FC(F)(F)c1nnc(Nc2ccc(Cl)cc2)s1	-	-	0	-	0	0	-	-	-	-	-	-
Cc1nc(Oc2cccc(Cl)c2)c2oc3ccccc3c2n1	0	0	0	0	0	0	-	-	-	-	-	-
Cc1c(O)c(=O)ccn1Cc1ccccc1	0	0	0	0	0	0	-	-	-	-	-	-
Cc1cc(NC(=O)/C=C/c2ccc(Cl)cc2)no1	0	0	0	0	0	-	-	-	-	-	-	-
CC(=O)NCCOc1cccc2cccnc12	0	-	-	0	0	0	-	-	-	-	-	-
O=C(CN1CCc2[nH]c3ccccc3c2C1)N1CCCCC1	0	-	-	0	-	-	-	-	-	-	-	-
CC(/C=C/c1ccccc1)=N\NC(=O)c1ccc(Br)cc1	0	0	8.17	0	0	0	0.0224	0.0284	0	0.0157	0	0.0176
COc1cccc(Nc2n[nH]c(=S)s2)c1	0	-	-6.8	0	0	-	0	0	0.021	0	0.011	0
O=C(N/N=C/c1cc(Br)cc(Br)c1O)c1ccncc1	96	0	-4.5	0	0	-	0	0.00055	0.017	0.0028	0.0078	0.0046
NC(=O)CN1C(=O)/C(=c2\sc3nc(=O)c(Cc4ccccc4)nn3c2=O)c2ccccc21	-	-	0	-	0	0	-	-	-	-	-	-
Oc1ccccc1/C=N/NC(=S)NC1CC2C=CC1C2 (stereo not given)	-	-	18	-	0	-	?	0.052	0	0.025	0	0.014
S=C(NCCc1ccccc1)NC1CCCCCC1	0	0	-4.2	68	0	-	0.0058	?	0	0	?	0
COc1ccc(N2CCN(C(=O)C3CCC(Cn4c(=S)[nH]c5ccccc5c4=O)CC3)CC2)cc1 (stereo not given)	99	-	2.8	0	0	-	0	0.014	0	0.014	?	0.015
